# Reference: PubChem BioAssay AID1347075 (National Center for Advancing Translational Sciences (NCATS), 2019)
# Among all 400,000 compounds or so, about 5,500 (1.4%) were called active. About 9% were inconclusive and are not listed. For the sample, actives were picked, then their nearest neighbours and some compounds at random. Unmarked numbers belong to inactive results. Calls come from the whole dose curve; as a rule, active = well fitted cell-killing curve with a large enough effect; inconclusive = small, poorly fitted or top-dose-only effect, or effect the other way; inactive = flat fitted curve, though single readings scatter.
# Experiment: qHTS assay for MDR1-selective chemotherapeutics: Primary screen using the parental adenocarcinoma cell KB-3-1; note: nearly all actives have a fitted effect of over 60% in size
# Conditions: KB-3-1 viability, CellTiter-Glo ATP luminescence, 72 h; series mostly up to 46.1 µM; activity change, negative = cytotoxic: at the top concentration
# Text: A prime difficulty in effectively treating cancer is the development of cellular resistance to multiple structurally unrelated anticancer drugs, a phenomenon known as multidrug resistance (MDR). […] Numerous strategies to overcome P-gp-mediated MDR have been explored, including the design of drugs that evade recognition and efflux, and development of inhibitors to block efflux and restore drug accumulation. […] An alternative approach is to exploit resistance by identifying drugs that target MDR cells over the non-resistant parental cells from which they were selected. […] The development of MDR1-selective agents represents a new strategy for resolving multidrug resistance, as it remains a long-standing clinical challenge for cancer chemotherapy.
# Our goal is to identify compounds that selectively kill P-gp-expressing MDR cells. We will identify MDR1-selective compounds by comparing toxicity of compounds in the screening library against parental, drug-naive (KB-3-1) adenocarcinoma cells as well as their drug-selected MDR sub-line (KB-V1). The differential toxicity of compounds against these two cell lines will be used to identify MDR1-selective compounds, whose cytotoxicity is potentiated, rather than diminished, by P-gp expression. This assay will be utilized to conduct a quantitative high-throughput screen (qHTS) in collaboration with the NIH Chemical Genomics Center to identify selective agents, and probe hits arising from the screen will be validated using secondary assays and characterized through a well-established follow-up research program. This screen was run against the entire NCGC library collection of about 400,000 compounds.
# NIH Molecular Libraries Probe Production Network [MLPCN]
# NIH Chemical Genomics Center [NCGC]
# PI: Michael Gottesman PhD, National Cancer Institute, NIH
# Briefly, 5 microL of media containing either KB-3-1 cells (columns 1-2, 4-48) are dispensed into Greiner white, treated solid-bottom 1536-well assay plates (media-only control is added to column 3). Compounds are then transferred via Kalypsys pin tool equipped with 1536-pin array (10 nL slotted pins, V&P Scientific, San Diego, CA). Following addition of compound, the plates are incubated at 37 degrees C for 72 hours. CellTiter-Glo (2.5 µL/well) is then added, and the plates are read in a ViewLux reader (Perkin-Elmer, clear luminescence filter, 1 second exposure, 1x binning) following a 10 minute incubation. All cells are dispensed in DMEM phenol-red free media containing 10% FBS.
# Library plates were screened starting from the lowest and proceeding to the highest concentration. Vehicle-only plates, with DMSO being pin-transferred to columns 5-48, will be inserted uniformly at the beginning and the end of each library in order to monitor and record any shifts in the background, which can be affected by reagent dispensers or loss in enzyme activity over time. Screening data will be corrected, normalized, and concentration-effect relationships will be derived by using publicly-available NCGC, NCATS curve fitting algorithms (http://ncgc.nih.gov/pub/openhts).
# % is set by controls: 0 for no effect and ±100 for the full control effect; potency is the fitted concentration of half-maximal effect.
Structure (SMILES),Potency,"activity change, negative = cytotoxic [%]"
CNCCCOc1cc2nc(N3CCCN(C)CC3)nc(NC3CCN(C)CC3)c2cc1OC,,0.554
CC(C)c1ccc(Cn2c(COc3ccccc3)nc3ccccc32)cc1,,2.83
NNC(=O)C1CCCn2c1nc1sc3c(c1c2=O)CCCC3 (stereo not given),,0.859
O=C(NCc1ccc2c(c1)OCO2)c1cc([N+](=O)[O-])ccc1N1CCOCC1,5.17 µM (active),
Cc1ccc(Nc2nc3ccccc3nc2-n2nc(C)cc2C)c(Cl)c1,,0.623
O=C1N(Cc2ccccc2)c2ccc(Cl)cc2C1(O)c1c[nH]c2ccccc12 (stereo not given),,2.66
COc1ccccc1NC1=NC(c2ccc(Cl)cc2)N=C(N)N1 (stereo not given),3.66 µM (active),
O=C(Nc1ccon1)c1nc[nH]c1C(=O)NCc1ccccc1,5.8 µM (active),
Cc1ccc(NC(=S)N(CCCN2CCCC2)Cc2cccn2Cc2ccc(Cl)cc2)cc1,20.6 µM (active),
C/C=C/c1ccc(OCC(=O)OCC(=O)Nc2c(C)nn(-c3ccccc3)c2C)c(OC)c1,,3.03
O=C(c1cc(Cl)cc(Cl)c1)N1CCC(=O)N(C(COCc2ccccc2)Cc2ccccc2)CC1 (stereo not given),,-53.7
COc1cccc(OCC(=O)NNC(=O)c2cnccn2)c1,,9.62
O=C(NNC(=O)c1ccc(Cl)nc1)c1ccc(Br)cc1,,2.64
CCOc1ccc(C(CCc2ccccc2)NC(=O)c2ccc(OC)c(OC)c2)cc1OCC (stereo not given),,-6.52
Cc1ccc(Nc2c(-c3ccc(C)s3)nc3ccccn23)cc1,,-11.2
COc1ccc(CC(=O)Nc2ccc(-c3nc4ccccc4s3)c(C)c2)cc1,,10.3
CCC(CC)C(=O)N1CCc2cc(OC)c(OC)cc2C1COc1ccc(F)cc1 (stereo not given),,15.8
Cc1cccc(NC(=O)CCn2c(=O)oc3ccccc32)c1,,-9.78
COc1ccc(Nc2cc(C)nc(-n3nc(C)cc3C)n2)cc1,0.731 µM (active),
COc1ccc(S(=O)(=O)n2nc(C)c(S(=O)(=O)N3CCCCCC3)c2C)cc1,,16.2
CCOC(=O)N1CCN(S(=O)(=O)c2ccc(C(=O)Nc3ccc(F)cc3F)cc2)CC1,4.61 µM (active),
CS(=O)(=O)Nc1ccc(C(=O)N2CCCC2)cc1,,-5.39
CC(NC(=O)CNC(=O)Cc1cccc2ccccc12)c1ccc(S(N)(=O)=O)cc1 (stereo not given),,-31.1
CCOC(=O)c1ccc(NC(=O)c2c(NCc3cccc(OC)c3)sc3c2CCC3)cc1,,1.19
C=CC(=O)OCCOCCOCCOCCOC(=O)C=C,10.3 µM (active),

Structure (SMILES),Potency,"activity change, negative = cytotoxic [%]"
CC(=O)OC1=C(C(C)=O)N(Cc2ccccc2)S(=O)(=O)c2ccccc21,,-6.94
Cc1ccc([N+](=O)[O-])cc1S(=O)(=O)N1CCCN(C)CC1,,13.9
O=C(CSc1cn(CC(=O)N2CCOCC2)c2ccccc12)Nc1ccccc1,,6.27
Cc1ccccc1-c1nc(CS(=O)(=O)CC(=O)Nc2cc(Cl)cc(Cl)c2)c(C)o1,,-9.7
CC1CN(S(=O)(=O)c2ccc(C(=O)Nc3sccc3C(N)=O)cc2)CC(C)O1 (stereo not given),,-4.42
COc1ccc(NC(=O)CSc2nc3ccccc3[nH]2)cc1,,4.45
COc1cccc(NC(=O)CSc2cc(=O)n(C)c3ccc(Cl)cc23)c1,,-2.78
CC(=O)Nc1ccc(N2CCOCC2)c(C(=O)Nc2cccc(C)c2)c1,,0.437
COc1ccc(S(=O)(=O)c2cn(C)c3cc(N4CCCCC4)c(F)cc3c2=O)cc1,,5.2
O=C1CC(c2nnc(Cc3ccc(Cl)cc3)o2)CN1c1ccccc1 (stereo not given),,0.612
CC(=O)c1ccc(Oc2cc(C)nc(-n3nc(C)cc3C)n2)cc1,0.651 µM (active),
COc1ccc2sc(-c3ccc(S(C)(=O)=O)cc3)c(C#Cc3cncn3C)c2c1,,-2.75
Oc1c(C(c2ccc(F)cc2)N2CCN(Cc3ccccc3)CC2)sc2nc(-c3ccco3)nn12 (stereo not given),,7.25
Cc1ccc(OCC(=O)OCc2cc(=O)n3nc(C4CC4)sc3n2)cc1,,0.043
CN(C)c1ccc(C(CNS(=O)(=O)c2cc(F)ccc2F)N2CCOCC2)cc1 (stereo not given),,2.75
COc1ccc(-c2nn(CC(=O)NC3CCCC3)c3c2cnc2ccc(F)cc23)cc1,,-23.3
CCOC(=O)c1ccc(NC(=O)C2CC(=O)NC(=Nc3ccc(C)c(C)c3)S2)cc1 (stereo not given),,-1.1
Cc1cc2c(cc1C)C(c1cccc(OC(C)C)c1)CC(=O)N2 (stereo not given),,1.83
C=CCn1c(SCC(=O)NC(=O)Cc2ccccc2)nc2ccccc2c1=O,,3.54
Fc1ccc2nc(-c3ccccc3)nc(SCc3nnc(-c4ccccc4)o3)c2c1,,15.5
COc1ccc(CCNc2ncnc3onc(-c4ccc(Cl)cc4)c23)c(OC)c1,,-5.86
COc1cc(CCC(=O)N2CCN(c3ccccc3Cl)CC2)cc(OC)c1OC,,3.22
CCOc1ccc(Br)cc1CSC(=N)N,23.1 µM (active),
CN(C)c1ccc(/C=C/C=C/c2ccnc3ccccc23)cc1,5.8 µM (active),
COc1cccc(CNC(=O)Cc2csc3nc(-c4ccccc4)cn23)c1,,-0.279

Structure (SMILES),Potency,"activity change, negative = cytotoxic [%]"
COc1ccc(NC(=O)COC(=O)C2COc3ccccc3O2)cc1 (stereo not given),,2.9
O=C(CCS(=O)(=O)c1cc(Br)cc2c1N(C(=O)C1CC1)CC2)Nc1ccc(Br)cc1F,,6.15
COc1ccc(C2C(C(C)=O)=C(O)C(=O)N2CCc2c[nH]c3ccccc23)cc1 (stereo not given),,-2.52
Clc1cccc[n+]1CCCC[n+]1ccccc1Cl,,2.29
O=C(CSc1nc2c(c(=O)[nH]1)CN(Cc1ccc(F)cc1)CC2)Nc1ccccc1Cl,,-1.45
COc1ccc(C2CC(=O)N(Cc3ccccc3C)c3c2c(C)nn3-c2nc(C)cc(C)n2)c(OC)c1 (stereo not given),,3.03
CC1(C)Cc2ccccc2-c2c[nH]c(=O)n21,,6.54
CCc1ccc2oc(-c3ccc(C)c(NC(=O)/C=C/c4ccco4)c3)nc2c1,,4.52
CCS(=O)(=O)N1CCC(n2c(C)nc3cccnc32)CC1,,6.58
Cc1nnc(N2CCC(C(=O)Nc3ccc(F)cc3)CC2)c2nn(-c3ccc(Cl)cc3)c(C)c12,,-4.85
CCn1c(/C=C/c2ccc([N+](=O)[O-])o2)nc2ccccc2c1=O,3.26 µM (active),
CCN(CC)CCOc1ccc2c(c1)C(=NNC(=O)c1ccccn1)c1cc(OCCN(CC)CC)ccc1-2,14.6 µM (active),
COc1cccc2c1C(=O)c1c(O)c3c(c(O)c1C2=O)CC(O)(C(C)=NNC(=O)c1ccc(Cl)c(Cl)c1)CC3OC1CC(N)C(O)C(C)O1 (stereo not given),2.06 µM (active),
COc1ccc(CC(=O)N2CC(=O)Nc3ccc(Br)cc3C2c2ccc(F)cc2)cc1OC (stereo not given),,-1.37
O=C(Nc1ccc(OC(F)(F)F)cc1)c1cc2c(=O)n3ccccc3nc2s1,,7
CCOc1cc(-c2nnc(SCC(=O)NC3CCCC3)nc2-c2ccc(OC)c(OCC)c2)ccc1OC,,-2.41
COc1ccccc1C(=O)NCCn1cc(SCc2ccccc2Cl)c2ccccc21,,-13.7
CC(C)Sc1oc(-c2cccs2)nc1S(=O)(=O)c1ccc(Cl)cc1,,4.33
O=C(COC(=O)c1cnc(Cl)c(Cl)c1)NCc1ccco1,,8.56
Cc1c(CN2CCC(CO)(CCOc3ccccc3)CC2)[nH]c2ccc(Cl)cc12,14.6 µM (active),
O=S1(=O)N=C(Oc2cccc(Br)c2)c2ccccc21,,0
CCn1cc2nc(SCc3cccc(F)c3)n(CCc3ccccc3)c(=O)c2n1,,-0.543
CN1C(=O)c2ccccc2Sc2ccc(NC(=O)Cc3ccc(Cl)cc3)cc21,,3.86
CCOc1ccc(CCNC(=O)c2cc3c(=O)n(C)c4ccccc4c3n2C)cc1,,2.46
COc1ccc(-c2ccc(=O)n(CC(=O)Nc3ccc(Br)cc3F)n2)cc1,,3.64

Structure (SMILES),Potency,"activity change, negative = cytotoxic [%]"
COc1ccc(C(=NN)c2ccc(OC)cc2)cc1,,2.52
Cc1c(/C=N/N2C(=O)C3C4C=CC(C4)C3C2=O)c2ccccc2n1C (stereo not given),,-9.92
CC(=O)c1cccc(NC(=O)c2nc(-c3ccccc3)n(-c3cccc(C)c3)n2)c1,,-5.19
O=C(c1cccc(Cl)c1)N1CCN(CCc2ccncc2)CC1,,-4.29
O=C(COC(=O)c1ccccc1O)NCc1ccco1,,10.9
CC(C)(C)c1ccc(S(=O)(=O)N2CCN(C(=O)c3cc(-c4ccc(Br)cc4)n[nH]3)CC2)cc1,,1.19
Cc1cccc(-c2nc(SCC(=O)Nc3cc(C)on3)c3c(=O)n(C)c(=O)n(C)c3n2)c1,,17.7
O=S(=O)(NCC(c1ccccc1)N1CCc2ccccc21)c1ccccc1 (stereo not given),,-19.2
CCOCCC(=O)Nc1ccc2c(c1)c(=O)n(C)n2-c1ccc2ccccc2c1,3.66 µM (active),
O=C(O)COc1ccc(/C=N/O)cc1Br,,9.66
COc1cc(NS(=O)(=O)c2ccc3ccccc3c2)c2ncccc2c1,6.51 µM (active),
O=C(Nc1cc(S(=O)(=O)N2CCCCC2)ccc1Cl)C1COc2ccccc2O1 (stereo not given),,-5.56
CC(C)Oc1ccc(NC(=O)c2cc3ccccc3o2)cc1,,0
CC12CCC(C(=O)N(NC(=O)c3ccccc3O)C1=O)C2(C)C (stereo not given),16.4 µM (active),
O=C(NCc1ccc(F)cc1)c1ccc(Cn2c(SCc3ccc(F)cc3)nc3cccnc32)cc1,,-6.9
O=C(NCc1ccccc1)C(=O)NCC(c1ccco1)S(=O)(=O)c1ccc(Cl)cc1 (stereo not given),,-21.5
COc1cc2c(cc1OC)CN(C(=O)c1cc(=O)c3ccccc3o1)CC2,2.91 µM (active),
COc1cc(OC)cc(C(=O)NCCc2csc3nc(-c4ccccc4F)nn23)c1,,-3.67
O=C(COc1ccccc1C(=O)Nc1ccccc1)Nc1cccc(F)c1,,1.45
Cc1cc(C(=O)CSc2nc(N)cc(=O)[nH]2)c(C)n1CCc1ccc(Cl)cc1,,-7.4
COc1cc(OC)c(N(C)C(=O)c2cc3c(=O)oc4ccccc4c3s2)cc1Cl,,-2.75
COc1ccccc1Nc1nc(N)nc(N)c1S(=O)(=O)c1ccccc1,,-5.3
N#Cc1ccc(OCC(=O)Nc2nc(-c3ccccn3)cs2)cc1,16.4 µM (active),
O=[N+]([O-])c1ccc(S(=O)(=O)N2CCN(c3nc(-c4ccccc4)nc4ccccc34)CC2)cc1,,29.8
CO[C@H]1O[C@@H]2O[C@@]3(C)CC[C@@H]4[C@@H](C)CC[C@@H]([C@H]1C)[C@@]24OO3,,0
